The list is not random: actives were taken first. Their share in the collection is about 12%.
USP30 block: human USP30 deubiquitinase inhibition; purified USP30, Ub-rhodamine cleavage fluorescence; inhibition, % at 25 µM; 5.3% of 47,000 active
USP17 inh: blocks human USP17 ubiquitin-rhodamine cleavage; AID 1645855; purified USP17, Ub-rhodamine cleavage fluorescence, 3 h; inhibition, % at 50 µM; 6.5% of 47,000 active; A8MUK1
Target sequence (A8MUK1 whole entry, looked up): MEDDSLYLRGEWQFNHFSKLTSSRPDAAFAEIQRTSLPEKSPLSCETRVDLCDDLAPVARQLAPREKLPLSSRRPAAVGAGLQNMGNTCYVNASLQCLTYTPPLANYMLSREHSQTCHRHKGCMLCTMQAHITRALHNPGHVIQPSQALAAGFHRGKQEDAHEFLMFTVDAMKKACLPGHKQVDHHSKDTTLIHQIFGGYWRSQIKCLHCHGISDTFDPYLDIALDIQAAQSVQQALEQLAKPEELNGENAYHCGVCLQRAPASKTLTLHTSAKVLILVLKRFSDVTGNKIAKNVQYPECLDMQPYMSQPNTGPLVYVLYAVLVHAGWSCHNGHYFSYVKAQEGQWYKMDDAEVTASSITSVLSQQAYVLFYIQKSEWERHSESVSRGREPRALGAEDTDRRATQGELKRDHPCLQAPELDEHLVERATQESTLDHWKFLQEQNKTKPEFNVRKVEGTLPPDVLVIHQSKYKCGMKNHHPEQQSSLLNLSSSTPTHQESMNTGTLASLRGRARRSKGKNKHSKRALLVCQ
USP8 inh: blocks human USP8 ubiquitin-rhodamine cleavage | inhibition, % at 20 µM | AID 1645853 | P40818 | 4.2% of 47,000 active | purified USP8, Ub-rhodamine cleavage fluorescence, 30 min
Numbers without * were called inactive; / = no result shown. Cut-off read from the data, not from the text of the source: active = inhibition above about 30%; inactive = the rest.

SMILES	USP30 block	USP17 inh	USP8 inh
CC(=O)c1sc(NS(=O)(=O)c2ccc(C)cc2)nc1-c1ccccc1	19	21	9
Cc1ccc(-n2cc(C(=O)NCc3cccnc3)nn2)cc1C	66*	/	-3
Cn1c(-c2c(N)n(Cc3ccc(Cl)cc3)c3nc4ccccc4nc23)nc2ccccc21	-52	-13	57*
COc1cccc(Cn2cnc3c(NS(=O)(=O)c4ccc(Cl)cc4)c(C)c(C)cc32)c1	-1	11	49*
COc1ccc2cc3c(nc2c1)OC(=O)N(Cc1ccccc1)C3	39*	29	32*
Cn1c(=O)sc2cc(NC(=O)c3ccc(Br)cc3)ccc21	-49	59*	3
Cc1cc(C)cc(NC(=O)c2cccc(S(=O)(=O)N3CCOCC3)c2)c1	-3	-8	-80
COc1ccccc1OCc1ccc(C(=O)Nc2ccc(F)cc2C)cc1	13	53*	0
COc1ccc(NC(=NCc2ccc(OC(C)C)cc2)NS(C)(=O)=O)cc1OC	11	-16	-139
CCN1CCCC1CNC(=O)Cn1ncn2nc(-c3ccc(OC)cc3)cc2c1=O (configuration not stated)	-13	17	-3
Cc1nc2cc3c(cc2n1CC(=O)N1CCCCC1)OCCO3	-5	5	14
N#Cc1cc2c(n(-c3cccc(F)c3)c1=O)CC(c1ccccc1)CC2=O (configuration not stated)	-116	-66	-106
O=c1[nH]c(C2CCN(S(=O)(=O)c3ccc(S(=O)(=O)NC4CC4)cc3)CC2)nc2c1nnn2Cc1ccccc1	39*	33*	0
O=C(COC(=O)c1ccccc1F)Nc1ccc2[nH]c(=O)[nH]c2c1	18	18	5
CN(C(=O)COc1ccc(-n2cnnn2)cc1)C(c1ccccc1)c1ccccc1	36*	13	7
O=C(Nc1ccc(Cl)cn1)c1nn(C2CCS(=O)(=O)C2)c2c1CCCC2 (configuration not stated)	-73	38*	8
O=C(c1cc2ccccc2o1)N1CCc2sccc2C1c1ccccc1 (configuration not stated)	-3	-6	-1
Cc1cc(=O)n(CC(=O)NCc2ccc(F)cc2Cl)c(N2CCCC2)n1	16	4	9
COc1cc(C)ccc1-n1c(-c2ccc(F)cc2)cn2c3c(=O)n(C)c(=O)n(C)c3nc12	39*	43*	9
COc1cc(C)cc2oc(=O)c(CC(=O)N[C@@H](Cc3c[nH]c4ccccc34)C(=O)O)c(C)c12	-4	6	0
Cc1cc(=O)nc2c3ccccc3n(CC(=O)NCCCN3CCCCCC3)n12	-21	6	-12
CCN1CCCC1CNc1nc(-c2ccc(OC)cc2)nc2ccccc12 (configuration not stated)	-19	-14	-13
Cc1nn(C)c(C)c1CCNS(=O)(=O)c1cccc(Cl)c1	3	-3	-1
COc1ccc(S(=O)(=O)N(CC(=O)Nc2c(F)cccc2F)c2cc(C)cc(C)c2)cc1OC	23	14	19
CN(CC(=O)Nc1ccc(Cl)cc1)c1cnn(-c2nc3ccccc3[nH]2)c(=O)c1Cl	3	10	30*
SMILES	USP30 block	USP17 inh	USP8 inh
Cc1cccc(NC(=O)C(Sc2ccc(NC(=O)c3ccccc3C(=O)O)cc2)c2ccccc2)c1 (configuration not stated)	-38	-23	-19
COc1ccccc1CNC(=O)[C@@H]1Cc2c([nH]c3ccccc23)C2c3ccccc3C(=O)N21 (some centres not stated)	-107	-21	-9
Cc1nn(-c2nc3ccccc3o2)c2c1C(c1ccccc1F)CC(=O)N2 (configuration not stated)	5	-3	-20
Cc1cc(C)cc(NC(=O)C2C3C=CC4(O3)C2C(=O)N(C2CC2)C4C(=O)NC2CCCCC2)c1 (configuration not stated)	-39	3	-5
Cc1ccc2c(c1)C(C)(C)C1(C)NC(=O)CN21 (configuration not stated)	-11	1	-2
CCOC(=O)CNC(=O)c1cc2c(=O)n3ccccc3nc2s1	-35	-9	-5
CN1CCCC(OC(=O)c2cccc(Cl)c2)C1 (configuration not stated)	24	15	19
COc1ccc(NC(=O)C2CCN(C3=NS(=O)(=O)c4ccccc43)CC2)cc1	41*	43*	3
CCOC(=O)c1c2ccc(OCc3ccc([N+](=O)[O-])cc3)cc2n2ccccc12	8	25	74*
CSc1nnc(-c2nn(C)c3c2CN(C(=O)c2c(F)cccc2F)CC3)n1C	-6	1	0
COc1ccc(-c2ncc3c(=O)n(Cc4cccnc4)c(=O)n(C)c3n2)cc1	36*	0	2
Cc1cccc(NC(=O)CSc2ccc(-n3cnc(-c4ccccc4)c3)nn2)c1	61*	20	-2
Cc1ccc2cc(-c3noc(CCC(=O)NC4CCCC4)n3)c(=O)[nH]c2c1	22	4	75*
Cc1ccccc1CC(=O)NCC(=O)Nc1nc2ccccc2[nH]1	32*	44*	7
Clc1ccc(Cc2nnc(-c3cnc4onc(C5CCCC5)c4c3)o2)cc1	2	4	22
CCc1ccccc1NC(=O)C1CCCN(c2nc(-c3ccc(OC)cc3)no2)C1 (configuration not stated)	24	14	20
CC(C)C[C@@H](NC(=O)Cn1c(=O)[nH]c2ccccc2c1=O)C(=O)O	13	-3	-54
Cc1c(C)n(-c2ccc(Br)cn2)c2ncn(Cc3ccco3)c(=N)c12	-7	1	1
Cn1c(=O)sc2cc(NC(=O)c3ccc(Cl)cc3)ccc21	17	30	23
Cc1cc(C(=O)N2CCCCC2)c2c(=O)n(Cc3ccc(F)cc3)c(=O)n(C)c2n1	-231	-65	-9
Cc1c(-c2ccc(C#N)cc2)oc2ccc(Br)cc2c1=O	-4	70*	5
Oc1ccc(-c2nc3c4cnn(-c5ccc(Cl)cc5)c4ncn3n2)cc1	/	32*	-7
CC1CC(=O)Nc2cc(S(=O)(=O)Nc3ccc(F)cc3F)ccc2S1 (configuration not stated)	-14	6	-5
O=C(NCCS(=O)(=O)N1CCN(c2ccc(F)cc2)CC1)c1ccc(F)cc1	-3	12	2
CCN1CCc2c(sc(NC(=O)CSc3ccc(Cl)cc3)c2C(N)=O)C1	28	34*	0
SMILES	USP30 block	USP17 inh	USP8 inh
COc1ccc(CNC(=O)NC2CCN(c3ccc(F)cc3)C2=O)cc1 (configuration not stated)	4	6	15
O=C(Cn1c(=O)n(Cc2ccccc2)c(=O)c2ncccc21)NCc1ccccc1Cl	-28	86*	50*
Cc1cccc(S(=O)(=O)N2CCC(OCc3nc(C)no3)CC2)c1	-5	-9	2
Nc1ncc(S(=O)(=O)NCc2ccc3c(c2)OCO3)cn1	-36	-20	-35
COc1ccccc1-c1noc2ncnc(NCCN3CCCC3)c12	-29	-10	-2
O=[N+]([O-])c1ccc(NCC2COc3ccccc3O2)c(Cl)c1 (configuration not stated)	26	7	-3
CC1(C)CC(N2CC(=O)N3CCc4c([nH]c5ccccc45)[C@@]3(C)C2=O)CC(C)(C)N1	0	4	11

High-throughput results: PubChem BioAssay, Buhrlage Lab, Dana-Farber Cancer Institute and Novartis Institutes for BioMedical Research (Cambridge, Mass)
